Bioassay records (PubChem)
Efa HMGR inh: inhibitors of E. faecalis class II HMGR, primary screen, biochemical, Enterococcus faecalis. HMG-CoA reductase (Enterococcus faecalis, mvaE). purified E. faecalis HMGR, NADPH absorbance 340 nm kinetic. inhibition, % at 10 µM. actives 0.41% (n = 190,000). AID 1066, 2008;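 active means inhibition above a set limit, the median over all tested compounds plus 3 SD, cut at about 9.5% in these data; inconclusive means no clear call, values can overlap the other calls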;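 further: enzyme runs in reverse so mevalonate oxidation gives rising NADPH absorbance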
Insulin prom up: insulin promoter activators in MIN6 cells, imaging, high-content screening, mouse beta cells. MIN6 insulin promoter-GFP reporter; hits give high values. z-score at 5 µM. actives 0.3% (n = 190,000). AID 1625, 2009;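 active means z-score above 3 at 5 µM with at least 500 cells counted in the well; inconclusive means wells under 500 cells, flagged as cytotoxic or low count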
Insulin prom inh: inhibitors of insulin promoter-driven GFP, primary screen, imaging, TRM-6 cells (human fetal islet line), eGFP reporter, cell count | reporter expression induced with tamoxifen | inhibition, % at 2 µM | actives 0.9% (n = 130,000) | AID 1273, 2008;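 active means inhibition above the mean plus 3 SD, with well images judged a real hit on visual review, cut at about 60% in these data, passing the limit was not always enough; inconclusive means inhibition over the cutoff but images rejected on review; inactive means inhibition not above the cutoff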
Autophagy HCS: autophagy modulators in MEF cells, primary screen, imaging, high-content, MEF GFP-LC3; MEF GFP-LC3 puncta imaging; test concentration mostly 10 µM; calls only at 10 µM (by protocol); actives 0.98% (n = 190,000);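 active means percentage of spot-positive cells more than 3 SD above its plate mean, without a fluorescence outlier flag or 80% toxicity; inconclusive means no clear call, values can overlap the other calls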
Large screens that a line does not name were inactive. Only some compounds are listed: those with a hit (about 1.9% of all), similar ones and a draw of the others.

COc1ccc(O)c(/C=N/c2sc(C)c(C)c2C#N)c1	none
CN1C(=O)/C(=C/C=C2\SCCN2C)N(C)C1=S	Insulin prom inh 89
c1ccc(CN2CCN(c3nc(N4CCOCC4)c4ccccc4n3)CC2)cc1	Autophagy HCS active (no result: Efa HMGR inh, Insulin prom up)
CNCc1nc2ccccc2[nH]1	Efa HMGR inh 13 (no result: Insulin prom inh)
O=C(Cn1c(=O)oc2cccnc21)Nc1ccc(C(F)(F)F)cc1	none (no result: Efa HMGR inh, Insulin prom inh, Autophagy HCS)
CCN(CC)c1ccc2ccc(=O)oc2c1	none (no result: Insulin prom inh)
C=CCN(C(=O)CNC(=O)c1cccs1)C(C(=O)NC1CCCCC1)c1cccnc1 (configuration not stated)	none (no result: Insulin prom inh)
Fc1ccc(C2=NN(c3ccccc3)C(c3ccco3)C2)cc1 (configuration not stated)	Efa HMGR inh 12.9 (no result: Insulin prom inh)
Cc1ccc(Cn2c(=N)n(CC(=O)c3ccccc3)c3ccccc32)cc1	Autophagy HCS active (no result: Insulin prom inh)
O=C(c1ccc([N+](=O)[O-])cc1)N(Cc1ccc(Cl)cc1)N1C(=O)CCCC1=O	Autophagy HCS active
Cc1ccc(S(=O)(=O)N2CCN(C(=O)Cn3nc(C(=O)O)c4ccccc4c3=O)CC2)cc1	none (no result: Efa HMGR inh, Insulin prom inh, Autophagy HCS)
CCS(=O)(=O)c1ccc2oc(SCC(=O)NC3CCCC(C)C3C)nc2c1 (configuration not stated)	Insulin prom up 4.3
CCN(CC)C(=S)Nc1ccc(C(=O)OC)cc1	none (no result: Insulin prom inh)
CCOC(=O)c1sc2nc(C)nc(N3CCN(c4ncccn4)CC3)c2c1C	none (no result: Insulin prom inh)
CCOC(=O)C1=C(C)NC(=O)C1CC(=O)O (configuration not stated)	none
Cc1nn(C)c(C)c1NC(=O)c1cc2nc(-c3ccco3)cc(C(F)(F)F)n2n1	none (no result: Insulin prom inh)
Cc1cc([N+](=O)[O-])nn1CC(=O)Nc1ccc(F)cc1	Efa HMGR inh 11.4 (no result: Insulin prom inh)
COc1ccc(-n2c(Cc3cccn3C)nnc2SCC(=O)Nc2cccc(C)c2C)cc1	Insulin prom up 3 (no result: Insulin prom inh, Autophagy HCS)
Nc1nc(SCc2ccccc2Cl)ns1	Efa HMGR inh 13 (no result: Insulin prom up)
Cc1cc(C)c(S(=O)(=O)c2ccccc2)c(OC(=O)c2c(F)cccc2F)n1	Efa HMGR inh 14
CCOC(=O)c1sc(N/N=C/c2ccccc2)nc1C	Efa HMGR inh 9.9
Cn1nc(C(F)(F)F)c(C(=O)Nc2ccc(C(F)(F)F)cc2)c1Cl	none (no result: Insulin prom up)
Cc1c(C(=O)NN2CCCCC2)nn(-c2ccc(Cl)cc2Cl)c1-c1ccc(I)cc1	none (no result: Insulin prom inh, Autophagy HCS)
NC(=O)C(=CNc1nc(-c2ccc(Cl)c(Cl)c2)cs1)C(N)=O	none (no result: Efa HMGR inh, Insulin prom inh, Autophagy HCS)
CCCn1nnnc1SCC(=O)N1CCOCC1	Insulin prom inh 83
CCOc1ccc(N(C(=O)CNC(=O)c2cccs2)C(C(=O)NCC2CCCO2)c2ccc(OC)c(OC)c2)cc1 (configuration not stated)	Autophagy HCS active
CC(C)(C)c1nc2ccccc2[nH]1	Insulin prom inh 80
COc1cccc(C(=O)NCC(=O)N/N=C/c2cccs2)c1	none (no result: Insulin prom inh)
O=C(CCn1c(=S)oc2ccccc21)N1CCCCC1	Insulin prom inh inconclusive
CCN(CC)c1ccc2c(C)c(Cl)c(=O)oc2c1	none (no result: Insulin prom inh)
CCOC(=O)CNC(=O)CSc1nc2cccnc2n1C	Autophagy HCS active
Oc1ccc(Nc2nc(N3CCCC3)c3ccccc3n2)cc1	Insulin prom up inconclusive, Autophagy HCS active (no result: Insulin prom inh)
O=C(NC1CCCCC1)c1nn2c(C(F)(F)F)cc(-c3ccco3)nc2c1Br	Autophagy HCS active (no result: Insulin prom inh)
C=CCOC(=O)C1=C(C)NC(SCC(=O)Nc2ccc(C)c(Cl)c2)=C(C#N)C1c1ccco1 (configuration not stated)	Autophagy HCS active (no result: Insulin prom inh)
Cc1ccc([N+](=O)[O-])cc1S(=O)(=O)N1CCNCC1	none
Cc1sc(/N=C/c2c(O)ccc3ccccc23)c(C#N)c1C	Autophagy HCS active (no result: Insulin prom up, Insulin prom inh)
CCOC(=O)c1c(-c2ccccc2)oc2cc(CN(C)C)c(O)c(CN(C)C)c12	Autophagy HCS active (no result: Efa HMGR inh, Insulin prom up)
Cc1c(C#N)c(O)n(CCO)c(=O)c1N=Nc1ccc(S(N)(=O)=O)cc1	none (no result: Insulin prom up)
CC(C)C(=O)c1cc2c(cc1NC(=O)c1ccccc1)OCCO2	Insulin prom inh 89 (no result: Insulin prom up)
Cc1ccc(C2=Nc3ccccc3SC(c3cccc([N+](=O)[O-])c3)C2)cc1 (configuration not stated)	none (no result: Efa HMGR inh, Insulin prom inh, Autophagy HCS)
Cc1ccc(N2C(=O)CC(Nc3ccccc3)C2=O)cc1 (configuration not stated)	none
COc1ccc(CCNS(=O)(=O)c2ccc(N3CCCC3=O)cc2)cc1	none (no result: Insulin prom up)
COc1c2c(nc3ccccc13)OC(C(C)(O)COC(C)=O)C2 (configuration not stated)	Insulin prom up 3.3
CN(C)CCCNc1ccc(-c2nn(C)c(=O)c3ccccc23)cc1[N+](=O)[O-]	none
CN(C)C(C)(C)C#CCC(c1ccccc1)c1ccccc1	none (no result: Insulin prom inh)
CCOc1ccc(S(=O)(=O)Nc2cc(OC)ccc2OC)cc1	Autophagy HCS active
Cc1nn(-c2ccccc2)c(Cl)c1/C=C1\N=C(c2ccccc2)OC1=O	none (no result: Efa HMGR inh, Insulin prom up)
O=C(O)CNC(=S)N(Cc1ccccc1)Cc1cccnc1	Autophagy HCS active (no result: Insulin prom inh)
CCOC(=O)CC1C(=O)NCCN1S(=O)(=O)c1ccc(Cl)cc1Cl (configuration not stated)	Insulin prom up 3.3
Cc1ccc(NC(=O)CN2C(=O)N/C(=C/c3ccc(C)s3)C2=O)cc1	Autophagy HCS active
Cc1cc(S(=O)(=O)N2CCCC2)ccc1OCC(=O)N1CCOCC1	Insulin prom inh 78
Cc1cccc(C2=NNC(=O)C(c3ccc(Cl)cc3)C2)c1 (configuration not stated)	Insulin prom inh 100
CCCc1cc(NCCCCO)n2c(nc3ccccc32)c1C#N	Insulin prom inh 79
CCCC(=O)NCCCc1nc2ccccc2[nH]1	none (no result: Insulin prom inh)
Cc1ccc[n+](-c2[nH]c(=O)sc2/C=N/NC(=O)c2ccccc2[O-])c1	none (no result: Insulin prom inh)
CSc1ncccc1C(=O)Nc1ccc(OC(F)(F)F)cc1	none (no result: Insulin prom inh)
COc1ccc(CC(=O)Nc2cccc(-c3ccc4nnc(C)n4n3)c2)cc1OC	none
O=C(NC(=S)Nc1ccc(S(=O)(=O)Nc2nccs2)cc1)c1cccc(F)c1	Insulin prom inh 74
O=C(Nc1ccc([N+](=O)[O-])cc1)Nc1ccc(OC(F)F)c(Cl)c1	Insulin prom up inconclusive, Autophagy HCS active
C=C(C(=O)c1ccccc1)C(C)C(=C)C(=O)c1ccccc1	none (no result: Insulin prom inh)
Cc1c(Cl)cccc1NC(=S)Nc1ccc2[nH]c(=O)[nH]c2c1	none (no result: Efa HMGR inh, Insulin prom inh, Autophagy HCS)
O=C(CSc1nnc(-c2ccccc2O)o1)Oc1ccc(OCc2ccccc2)cc1	Autophagy HCS active (no result: Insulin prom up, Insulin prom inh)
COc1cccc(NC(=S)/C(=C(\[O-])c2ccc(OC(F)F)cc2)[n+]2ccccc2)c1	Efa HMGR inh 11 (no result: Insulin prom inh)
O=C(N/N=C/c1cc(Br)cc(Br)c1O)c1cccc(N2CCCC2=O)c1	Efa HMGR inh 14 (no result: Insulin prom inh)
CN(C)c1ccc(/C=N/NC(=O)c2nnn(-c3nonc3N)c2COc2ccc(F)cc2)cc1	none (no result: Efa HMGR inh, Insulin prom inh, Autophagy HCS)
O=C(c1ccc(Br)s1)N1CCCC1	Insulin prom inh 70
COCCOC(=O)C1=C(C)NC(SCC(=O)NC(C)(C)C)=C(C#N)C1c1ccco1 (configuration not stated)	none
COc1ccc(-c2cc3nc4ccccc4n3c(N)c2C#N)cc1	none (no result: Efa HMGR inh, Insulin prom inh, Autophagy HCS)
O=C(Nc1ccccc1)Nc1cccc(C(F)(F)F)c1	none
